Reference: PubChem BioAssay
Unmarked numbers belong to inactive results. How the calls were made is not given here.

Target: Pantothenate synthetase (Mycobacterium tuberculosis (strain ATCC 25618 / H37Rv)) (UniProt P9WIL5)
Test: Coupled enzyme confirmation of inhibitors against recombinant Mtb PanC (AID 375);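 further: 0% = full reaction with vehicle and 100% = no enzyme background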
Settings: coupled enzyme assay; at 10 µM, hits give high values

Chain of Pantothenate synthetase (Mycobacterium tuberculosis (strain ATCC 25618 / H37Rv)) (P9WIL5 whole entry, looked up): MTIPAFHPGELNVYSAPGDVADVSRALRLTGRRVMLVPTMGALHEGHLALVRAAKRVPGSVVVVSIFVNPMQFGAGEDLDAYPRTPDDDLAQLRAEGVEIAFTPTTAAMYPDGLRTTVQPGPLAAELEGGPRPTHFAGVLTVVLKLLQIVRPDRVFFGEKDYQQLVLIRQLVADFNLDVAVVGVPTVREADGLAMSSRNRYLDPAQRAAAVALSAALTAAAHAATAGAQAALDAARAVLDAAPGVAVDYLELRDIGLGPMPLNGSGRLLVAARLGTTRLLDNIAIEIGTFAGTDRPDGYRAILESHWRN

Row | Structure (SMILES) | inhibition
1 | COc1cccc(CN(C)CC(=O)NC(=O)NCc2ccco2)c1 | 0%
2 | CCCC(=O)Nc1cc(-c2nnc(OC)c3ccccc23)ccc1N1CCOCC1 | 0%
3 | O=C(NCCN1CCCCC1)c1ccc(=O)oc1 | 7%
4 | COCCNC(=O)C(c1ccc(C)o1)N(Cc1ccc(F)cc1)C(=O)Cn1nnc2ccccc21 (stereo not given) | 8%
5 | COc1cc(C(=O)N2CCN(c3cc(Cl)ccc3Cl)CC2)cc(OC)c1OC | 1%
6 | CCC(c1nnnn1Cc1ccco1)N(CCc1ccccc1)Cc1cc2cccc(C)c2[nH]c1=O (stereo not given) | 1%
7 | Cc1ccc(S(=O)(=O)N2CCCC2C(=O)OCc2nc3ccccc3s2)cc1 (stereo not given) | 0%
8 | O=S(NCc1ccco1)C12CC3CC(CC(C3)C1)C2 (stereo not given) | 0%
9 | O=S(=O)(c1cccs1)N1CCN(C/C=C/c2ccccc2)CC1 | 0%
10 | Cc1ccc(C(=O)Nc2ccc3c(c2)OCO3)cc1S(=O)(=O)N1CCCC1 | 0%
11 | CCN1CCN(C(=O)c2ccc3c(=O)n(CCC4=CCCCC4)c(=O)[nH]c3c2)CC1 | 0%
12 | COc1cccc(-c2nnn(CC(=O)O)n2)c1 | 0%
13 | CCOc1ccc(Cn2nnc(C(=O)NCc3ccc(OC)cc3)c2N)cc1 | 2%
14 | Cc1cccc(-c2c3c(=O)n(C)c(=O)n(C)c3cn2-c2ccc(O)cc2)c1 | 0%
15 | CCc1nnc(NC(=O)CCC(=O)Nc2ccccc2)s1 | 4%
16 | N#CC(C(=O)Nc1ccc(Cl)c(Cl)c1)=C1Nc2ccccc2N1 | 2%
17 | CC(C)(NC(=O)N1CCCC1)c1cccc(C(C)(C)NC(=O)N2CCCC2)c1 | 0%
18 | O=C(C1COc2ccccc2O1)N1CCCC1 (stereo not given) | 0%
19 | CN1CCN(C(c2cccc(C(F)(F)F)c2)c2nnnn2C(C)(C)C)CC1 (stereo not given) | 1%
20 | C#CCN1C(=O)C(O)(CC(=O)c2cc(OC)ccc2OC)c2ccccc21 (stereo not given) | 6%
21 | O=C(O)c1cccnc1Nc1cccc(C(F)(F)F)c1 | 0%
22 | CCOc1ccc2[nH]c(=O)c(CN(CCOC)C(=O)N3CCOCC3)cc2c1 | 8%
23 | COc1ccc(-c2nnc(SCc3nnc(-c4ccc(Cl)cc4)o3)n2-c2ccccc2)cc1 | 0%
24 | O=C(O)Cn1cc(C(=O)c2ccco2)c2ccccc21 | 4%
25 | Cc1nc(NS(=O)(=O)c2ccccc2)sc1NC(=O)OC(C)C | 0%

Row | Structure (SMILES) | inhibition
26 | Cc1ccc2nsnc2c1S(=O)(=O)N(Cc1cc2cccc(C)c2[nH]c1=O)CC1CCCO1 (stereo not given) | 0%
27 | CN(C)c1ccc(CNC2CC(C)(C)NC(C)(C)C2)cc1 | 0%
28 | COc1ccc(OCCOC(=O)c2cccs2)cc1 | 0%
29 | COCCCNC(=O)CSc1nc2ccc(N3CCOCC3)cc2c(=O)n1CCc1ccccc1 | 0%
30 | Cn1cccc1Cc1nnc(SCC(=O)Nc2ccccc2F)n1-c1ccc(F)cc1 | 0%
31 | CCOC(=O)Cn1nc(-c2ccc(C)cc2)ccc1=O | 0%
32 | CC(=NCC1CCNCC1)C1=C(O)CC(C)(C)CC1=O | 0%
33 | O=C(COC(=O)c1ccccc1C(=O)c1ccccc1)c1ccco1 | 0%
34 | CC1CCCCN1S(=O)(=O)c1ccc(NC(=O)c2cccs2)cc1 (stereo not given) | 0%
35 | CC(C)N=c1cc2n(-c3ccc(Cl)cc3)c3ccccc3nc-2cc1Nc1ccc(Cl)cc1 | 0%
36 | Cc1cc(C)n(-c2nnc(C)n2/N=C/c2ccccc2F)n1 | 9%
37 | COc1cccc2sc(NC(=O)c3ccc(S(=O)(=O)N4CCOCC4)cc3)nc12 | 1%
38 | Nn1c(SCc2csc(-c3ccccc3)n2)nnc1-c1cccs1 | 0%
39 | COc1ccc(C(=O)NCCSc2ccccn2)cc1 | 5%
40 | Cn1ccnc1SCC(=O)Nc1ccc2ccccc2c1 | 2%
41 | C=CCN(CC=C)C(=O)c1ccncc1 | 0%
42 | CCOc1ccccc1OCC(=O)Nc1nnc(COC)s1 | 4%
43 | CCCCCCOC(=O)C(C#N)c1nc2ccccc2nc1N1CCCCC1 (stereo not given) | 0%
44 | CCC(=O)Nc1cc(Cl)ccc1N1CCN(C(=O)CC)CC1 | 0%
45 | O=C(Cn1cnc2c(cnn2-c2ccc(F)cc2)c1=O)N1CCCc2ccccc21 | 0%
46 | CC(=O)C1=C(O)C(=O)N(c2ccc(C(=O)O)cc2)C1c1ccccc1 (stereo not given) | 0%
47 | CCOC(=O)N1CCN(C(=O)c2n[nH]c(=O)c3ccccc23)CC1 | 2%
48 | O=C(O)c1oc2ccccc2c1-n1cccc1 | 6%
49 | O=c1oc2c3c4c(cc2cc1-c1nc2ccccc2[nH]1)CCCN4CCC3 | 4%
50 | Cn1c(SCCN2CCCCC2)nnc1-c1ccccc1Br | 0%

Row | Structure (SMILES) | inhibition
51 | Cn1c(SCC(=O)Nc2ccc3c(c2)oc2ccccc23)nnc1-c1ccccc1 | 5%
52 | COc1cccc(-n2c(SC3CCOC3=O)nc3ccccc3c2=O)c1 (stereo not given) | 2%
53 | O=c1[nH]c(SCc2ccc(F)cc2)nc2c1cnn2-c1ccc(F)cc1 | 0%
54 | CC(C)[N+](C)(CCOC(=O)C1c2ccccc2Oc2ccccc21)C(C)C | 0%
55 | Cc1ccc(S(=O)(=O)N2CCOCC(=O)NCCOCCNC(=O)COCC2)cc1 | 0%
56 | Cc1ccc(NC(=O)Cn2cccc2)cc1Cl | 0%
57 | CCOC(=O)c1c(C)c(C(=O)NCCN2CCOCC2)c(C)n1C | 4%
58 | COc1cc(-c2nn3c(-c4cccnc4)nnc3s2)cc(OC)c1OC | 6%
59 | O=C(CCCCCn1c(=S)[nH]c2cc3c(cc2c1=O)OCO3)N1CCN(Cc2ccccc2)CC1 | 1%
60 | CCCNC(=O)c1ccccc1C(=O)NCCC | 0%
61 | CCCOC(=O)c1[nH]c2c(c1C)C(=O)CC(c1ccc(OC)c(OC)c1)C2 (stereo not given) | 0%
62 | Cc1ccc(-c2noc(-c3ccccc3C(=O)NCC3CCCO3)n2)cc1 (stereo not given) | 6%
63 | C=CCSC1=C(C#N)C(c2ccccc2Cl)CC(=O)N1 (stereo not given) | 0%
64 | O=C(CN1CCN(c2nc(-c3ccccc3)cs2)CC1)Nc1ccc2c(c1)OCO2 | 4%
65 | COCCCNC(=O)CCc1nc(-c2ccccc2Cl)no1 | 0%
66 | COC(=O)C1=C(N)OC2=C(C(=O)CCC2)C1c1cccs1 (stereo not given) | 0%
67 | Cc1ccc(S(=O)(=O)CC(=O)N2CCCCCC2)cc1 | 0%
68 | CCCCCn1c(CCNC(=O)CCC)nc2ccccc21 | 0%
69 | COC(=O)C(C#N)C(=C1C(=O)CC(C)(C)CC1=O)c1ccc(O)cc1 (stereo not given) | 0%
70 | CN(C(=O)c1ccno1)c1nnc(-c2cnccn2)s1 | 2%
71 | CC(C)(C)C1=Nn2c(nnc2-c2n[nH]c3c2CCC3)SC1 | 8%
72 | Cc1ccc(S(=O)(=O)N2CCCC2C(=O)OCc2ccco2)cc1 (stereo not given) | 5%
73 | Cc1cc(C)n(Cc2nc3ccccc3n2C)n1 | 0%
74 | Cc1ccc2c(CNCc3ccco3)cc(=O)oc2c1 | 0%
75 | COC(=O)c1sccc1NC(=O)c1ccco1 | 1%

Row | Structure (SMILES) | inhibition
76 | COC(=O)c1cc(OC)c(OC)cc1NC(=O)CC1CCCCC1 | 1%
77 | Cc1csc(NC(=O)CCCSc2nc3ccccc3s2)n1 | 0%
78 | CCc1nccn1S(=O)(=O)c1ccc(C)c(C)c1 | 0%
79 | COCCNC(=O)CN1C(=O)CSc2ncccc21 | 0%
80 | C=CCn1c(C)cc(C(=O)CSc2nc3ccccc3c(=O)[nH]2)c1C | 0%
81 | COc1cccc(OCc2nc3ccccc3[nH]2)c1 | 0%
82 | Cc1cc(NC(=O)C2CCCC2)nc2c1c(=O)oc1ccccc12 | 12%
83 | CN(CC(=O)O)S(=O)(=O)c1cc(Cl)ccc1Cl | 1%
84 | CC(=O)SCCC(=O)Nc1ccccc1 | 0%
85 | CC1CCc2cc(F)cc3c(=O)c(C(=O)O)cn1c23 (stereo not given) | 2%
86 | COCc1nnc(NC(=O)c2ccc(S(=O)(=O)N(C)c3ccccc3)cc2)o1 | 0%
87 | O=C(Nc1ccc2c(c1)OCO2)c1nn(-c2ccccc2)c(=O)c2ccccc12 | 3%
88 | Cc1ccc(CSC2=NCCN2C(=O)c2ccco2)cc1 | 0%
89 | Cc1nnc(SCCn2c(Br)nc3c2c(=O)n(C)c(=O)n3C)s1 | 1%
90 | Cc1cnc(NC(=O)C2=C(O)c3ccccc3S(=O)(=O)N2C)s1 | 0%
91 | CC[C@]1(O)CC2CN(CCc3c([nH]c4ccccc34)[C@@](C(=O)OC)(c3cc4c(cc3OC)N(C=O)[C@H]3[C@@](O)(C(=O)OC)[C@H](OC(C)=O)[C@]5(CC)C=CCN6CC[C@]43[C@@H]65)C2)C1 (stereo not given in full) | 1%
92 | Cc1cc(C)cc(-n2ccnc2SCC(=O)Nc2ccc3c(c2)OCCO3)c1 | 0%
93 | Cc1ccc(NC2=NC(c3ccccc3)n3c(nc(C)cc3=O)N2)cc1 (stereo not given) | 13%
94 | CC(=O)O[C@@]12CO[C@@H]1C[C@H](O)[C@@]1(C)C(=O)[C@H](O)C3=C(C)[C@@H](OC(=O)[C@H](O)[C@@H](NC(=O)OC(C)(C)C)c4ccccc4)C[C@](O)([C@@H](OC(=O)c4ccccc4)[C@H]21)C3(C)C | 0%
95 | CCS(=O)(=O)N1CCC(C(=O)NCCc2ccc(C)cc2)CC1 | 0%
96 | COc1ccc(NS(=O)(=O)c2ccc(NC(C)=O)cc2)cc1OC | 0%
97 | O=C(COC(=O)c1cnccn1)Nc1ccc2c(c1)OCO2 | 7%
98 | CCC(=O)N1CCc2cc(Br)cc(S(=O)(=O)CCC(=O)NCC3CCCO3)c21 (stereo not given) | 0%
99 | NC(=O)c1sc2nc(N3CCCCC3)c3c(c2c1N)CCCC3 | 0%
100 | COC(=O)c1cccc(NC(=O)CSc2nnc(COc3ccccc3)n2C)c1 | 0%
